Inconclusive results are not listed. Activity calls are given as the source filed them. The call rests on the fitted dose curve; in most records, active means well fitted activation curve with a large enough effect; inconclusive means small, poorly fitted or top-dose-only effect; inactive means flat fitted curve, though single readings scatter.
Potency means the concentration at half of the fitted maximal effect.

The assay can be described thus: Primary redox qHTS assay for identification of artifact compounds. (AID 1845223).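 On redox activity (% of DA3003): 0% = DMSO and 100% = reference compound.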 To be noted: Amplex Red/HRP redox cycling with DTT, fluorescence; series mostly up to 53.8 µM; redox activity (% of DA3003): at the top concentration. An outline of the steps: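 Amplex Red (25 uM) and HRP (250 mU/mL) in HBSS, with compounds for 15 min, then 250 uM DTT for 30 min, room temperature, dark. Fluorescence 525/598 nm read; normalized to DMSO and 10 uM DA3003; Hill fit.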
(In general: In qHTS, concentration-response curves come from the screen itself.)
For the compound `C/C1=C\CCC2=CC(OC2=O)C(C)(C)/C=C/C1=O` (centres undefined), the “redox activity (% of DA3003)” value is -6.82% (inactive). Same read-out and setting: the figure for `CC[C@H](C)/C=C(C)/C=C/C1=CC2=C(Cl)C(=O)[C@](C)(O)[C@H](OC(C)=O)[C@H]2CO1` is 3.99% (inactive). For the compound `C=C1CCC2[C@](C)(CCC[C@@]2(C)C=O)[C@H]1CC/C(C)=C/CO` (some centres undefined), the “redox activity (% of DA3003)” value is 14.8% (inactive). On the same count and under the same terms, in the case of `COc1ccccc1-c1ccc(-c2cn(C(=O)N3CCCCC3Cc3ccccc3)nn2)cc1` (centres undefined) it was -1.37% (inactive).

In the case of `C/C=C(\C)C(=O)O[C@H]1C=CC(=O)O[C@H]1/C=C/[C@@H](O)[C@H](C)O`, the “redox activity (% of DA3003)” value is -3.5% (inactive). Same read-out and setting: in the case of `CO[C@@H]1[C@H](O)CCC2(CO2)[C@H]1[C@@]1(C)O[C@@H]1CC=C(C)C` (some centres undefined) it was 9.16% (inactive). With `C=C1C(=O)O[C@@H]2[C@H]1CC[C@H](C)C(CCC(=O)O)C2(C)O` (some centres undefined), the “redox activity (% of DA3003)” value was -2.59% (inactive).

Turning to `NC(=O)c1cccc2[nH]c(-c3ccc(C4CCCN4)cc3F)nc12` (centres undefined), the “redox activity (% of DA3003)” value is -2.47% (inactive).

As for `Cc1csc(N(C(=O)CSc2ccc(-c3ccccc3)nn2)C2CC2)n1`, the “redox activity (% of DA3003)” value is -2.31% (inactive).

In the case of `Cc1c(C2=CCN(C(=O)N(C)C(C)C)CC2)nnn1-c1cccnc1F`, the “redox activity (% of DA3003)” value is -0.281% (inactive). Consider `CC(C)(N)c1ncc(-c2ccc(OC(F)(F)F)cc2)[nH]1`, for which the “redox activity (% of DA3003)” value is 0.901% (inactive).

For `CC1=C(C(=O)OC2CCCCC2)C(c2ccc([N+](=O)[O-])cc2)C2=C(CC(C)(C)CC2=O)N1` (centres undefined), the Potency was 2.12 µM (active). With `COc1ccc2c(c1O[C@H]1CCNC1)CCC2`, the “redox activity (% of DA3003)” value is -7.27% (inactive). Still for that read-out and setting: in the case of `CN(C)CC#CCCC(=O)C(O)(c1ccccc1)C1CCC1` (centres undefined) it was 2.03% (inactive). In the case of `O=C(NCCN1CCC(n2c(=O)[nH]c3ccccc32)CC1)c1ccc2ccccc2c1`, the “redox activity (% of DA3003)” value is -2.78% (inactive).

In the case of `CC(=O)O[C@@H]1[C@@H](O)[C@H](O[C@@H]2[C@@H](O)[C@@H](O)[C@H](O[C@H]3[C@H](O[C@H]4[C@H](O[C@H]5CC[C@@]6(C)C(CC[C@]7(C)C6CC=C6[C@@H]8CC(C)(C)CC[C@]8(C(=O)O)CC[C@]67C)[C@]5(C)CO)O[C@H](CO)[C@@H](O)[C@@H]4O)OC[C@@H](O)[C@@H]3O)O[C@H]2C)OC[C@H]1O` (some centres undefined), the redox activity (% of DA3003) was 0.129% [at 11.5 µM] (inactive).

As to `COc1ccc([C@H](Cc2ccncc2)c2ccccc2)cc1OC1CCCC1`, the “redox activity (% of DA3003)” value is 10.3% (inactive).

As to `CC(F)(F)CN1CCOc2c(nn(-c3ccccc3Cl)c2-c2ccc(Cl)cc2)C1=O`, the “redox activity (% of DA3003)” value is 4.04% (inactive). The same measure, in the same setting: the figure for `C[C@@H](NC(=O)C(=O)c1c[nH]c2ccc([N+](=O)[O-])cc12)c1ccccc1` is -1.06% (inactive). Same read-out and setting: in the case of `O=C(Nc1cccc2cccnc12)c1ccc(N2C(=O)[C@@H]3C4C=CC(C4)[C@@H]3C2=O)cc1` it was 10% (inactive); in that of `O=C(Nc1ccc(-n2nc(C(F)(F)F)cc2C(F)(F)F)cc1)c1ccncc1F`, -0.993% (inactive). The same measure, in the same setting: in the case of `C=C1C(=O)O[C@@H]2C[C@@]3(C)C[C@@H](O)C[C@H](C)C3=C[C@H]12` it was 8.14% (inactive); in that of `O=C(NCCCCCCCCNC(=O)C(Cl)Cl)C(Cl)Cl`, -1.2% (inactive). Turning to `CCCc1cc2c(N3CCN(C4=NCC(C)(C)S4)CC3)ncnc2s1`, the “redox activity (% of DA3003)” value was 7.15% (inactive).

As for `CC(C)c1c(O)ccc2c1CC[C@H]1C(C)(C)CCC[C@]21C`, the “redox activity (% of DA3003)” value was -1.95% (inactive). `C/C=C/CCC1Cc2cc(O)c(CCCC)c(O)c2C(=O)O1` (centres undefined): the “redox activity (% of DA3003)” value was 5.05% (inactive).

As to `CCOc1cn(-c2ccc(F)cc2C)nc1C(=O)Nc1ccc(Oc2ccnc3cc(OC)c(OC)cc23)c(F)c1`, the “redox activity (% of DA3003)” value was -11.3% (inactive).

As to `COc1ccc(OC)c(-c2ccc(NC(=O)c3ccncc3F)cc2)c1`, the “redox activity (% of DA3003)” value is -1.51% (inactive).

For the compound `CNc1cc2[nH]c(=O)n(-c3ccc(NC(=O)NS(=O)(=O)c4ccc(Cl)s4)cc3)c(=O)c2cc1F`, the “redox activity (% of DA3003)” value is -6.22% (inactive).

`CO[C@H]1O[C@@H]2O[C@@]3(C)CCC4[C@H](C)CCC([C@H]1C)[C@]42OO3` (some centres undefined): the “redox activity (% of DA3003)” value is 1.85% (inactive). Same read-out and setting: in the case of `CNCCCC1(c2ccccc2)OC(C)(C)c2ccccc21` (centres undefined) it was -6.46% (inactive); in that of `COc1ccc(-c2cc3onc(-c4ccncc4)c3c(=O)n2C)cc1`, -4.32% (inactive); in that of `COc1cc(/C=C2\CCCN([C@@H](C)c3ccc(F)cc3)C2=O)ccc1-n1cnc(C)c1`, 0.067% (inactive).

Regarding `C=C1C(=O)O[C@@H]2/C=C(\CO)CC/C=C(/C=O)C[C@H](O)[C@@H]12`, the “redox activity (% of DA3003)” value is 2.42% (inactive). The same measure, in the same setting: the figure for `COc1cc(/C=N\NC(=O)c2ccc3c(c2)OCO3)ccc1OCc1ccccc1` is -1.27% (inactive); for `O=C(NCC1(c2nc(-c3ccccc3)cs2)CCOCC1)c1cccc(-c2noc(C(F)(F)F)n2)c1` it is 12.9% (inactive); for `O=S(=O)(Nc1ccccc1N1CCCCC1)c1ccc(Cl)s1` it is -4.22% (inactive). With `CC(=O)C=C=C1C(C)(C)CC(O)CC1(C)O[C@@H]1O[C@H](CO[C@H]2OC[C@](O)(CO)[C@H]2O)[C@@H](O)[C@H](O)[C@H]1O` (some centres undefined), the “redox activity (% of DA3003)” value is -9.4% [at 25.6 µM] (inactive).

For the compound `COc1cc(/C=C/C(=O)NCCn2c(C(F)(F)F)cc3ccccc32)cc(OC)c1OC`, the “redox activity (% of DA3003)” value was 7.1% (inactive).

Values taken from PubChem BioAssay (NCATS).
